From paper PMC5540273 (PLoS ONE, 2017)

Tested on: NEK9
Settings: concentration: 1 μM, replicates: in singlicate; n = 1
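Also: KINOMEscan kinase panel screen.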

| Structure (SMILES) | %Inh [%] |
| --- | --- |
| CN1CCN(Cc2ccc(NC(=O)Nc3ccc(N(C)c4ccnc(Nc5ccc(CS(C)(=O)=O)cc5)n4)cc3)cc2)CC1.Cl [GW827654] | 49 |
| COc1cccc(-c2nc(-c3ccccc3)[nH]c2-c2ccncc2)c1 [SB-610250] | 4 |
| CN(C)CCNS(=O)(=O)c1ccc(-c2ccnc3[nH]ccc23)cc1 [GSK977620] | 0 |
| N#CC1(c2cccc(C(=O)Nc3cccc(Oc4ccc5nc(NC(=O)C6CC6)sc5n4)c3)c2)CC1 | 0 |
| CCNC(=O)/C=C/c1n[nH]c2cc(Sc3ccccc3C(=O)NC)ccc12 | 0 |
| CCn1cnc2c(NCc3ccccc3)ncnc21 [SKF-96418] | 0 |
| CN(c1ccc2c(c1)nc(NCc1ccccc1)n2C)c1ccnc(Nc2ccc(CS(C)(=O)=O)cc2)n1.Cl [GW811603] | 55 |
| Cl.O=C(Nc1ccc(Oc2ccc3[nH]c(NC(=O)c4ccco4)nc3c2)cc1)Nc1cc(C(F)(F)F)ccc1F [GW683134] | 79 |
| Nc1ncc(-c2cn[nH]c2)c2scc(-c3ccc4c(c3)CCN4C(=O)Cc3ccccc3)c12 [GSK2593067] | 0 |
| Cc1ccc(NC(=O)c2ccc(Cl)c(Cl)c2)cc1-c1ccc(C(=O)Nc2ccncc2)cc1 [GSK1398460] | 7 |
| COC(=O)Nc1nc2ccc(Oc3ccc(NC(=O)Nc4cc(C(F)(F)F)ccc4F)cc3)cc2[nH]1.Cl [GW654607] | 57 |
| COc1ccc(C)c(Nc2ccnc(Nc3ccc(-c4cnc[nH]4)cc3)n2)c1.Cl [GW784041] | 0 |
